# Legend:
# NEK1 = conditions: compound concentrations:3nM, 10nM, 30nM, 100nM, 300nM, 1000nM, 3000nM, 30000nM,R2:0.97961263644427599,slope:0.99029629152452003,EC50 Standard Error, by the legend:Standard error of the EC50 estimation as provided by the drc package.
# NUAK1 = conditions: compound concentrations:3nM, 10nM, 30nM, 100nM, 300nM, 1000nM, 3000nM, 30000nM,R2:0.91267183430565202,slope:2.53834648929845,EC50 Standard Error, by the legend:Standard error of the EC50 estimation as provided by the drc package.
# PAK4 = conditions: compound concentrations:3nM, 10nM, 30nM, 100nM, 300nM, 1000nM, 3000nM, 30000nM,R2:0.99818475591728295,slope:0.99089042450123299,EC50 Standard Error, by the legend:Standard error of the EC50 estimation as provided by the drc package.
# PDPK1;PDPK2P = conditions: compound concentrations:3nM, 10nM, 30nM, 100nM, 300nM, 1000nM, 3000nM, 30000nM,R2:0.91971580292243504,slope:1.29280126727837,EC50 Standard Error, by the legend:Standard error of the EC50 estimation as provided by the drc package.
# PHKG2 = conditions: compound concentrations:3nM, 10nM, 30nM, 100nM, 300nM, 1000nM, 3000nM, 30000nM,R2:0.987331752692992,slope:1.79353666450797,EC50 Standard Error, by the legend:Standard error of the EC50 estimation as provided by the drc package.
# PLK4 = conditions: compound concentrations:3nM, 10nM, 30nM, 100nM, 300nM, 1000nM, 3000nM, 30000nM,R2:0.98129496676024397,slope:1.0145275307596699,EC50 Standard Error, by the legend:Standard error of the EC50 estimation as provided by the drc package.
# PRKD2 = conditions: compound concentrations:3nM, 10nM, 30nM, 100nM, 300nM, 1000nM, 3000nM, 30000nM,R2:0.99348954984815097,slope:2.8520769192550901,EC50 Standard Error, by the legend:Standard error of the EC50 estimation as provided by the drc package.
# PRKD3 = conditions: compound concentrations:3nM, 10nM, 30nM, 100nM, 300nM, 1000nM, 3000nM, 30000nM,R2:0.98624890214185301,slope:1.3007514421669799,EC50 Standard Error, by the legend:Standard error of the EC50 estimation as provided by the drc package.
# Q6ZSR9 = Q6ZSR9 (human, UniProt Q6ZSR9); conditions: compound concentrations:3nM, 10nM, 30nM, 100nM, 300nM, 1000nM, 3000nM, 30000nM,R2:0.98031780619019204,slope:1.5136598557560801,EC50 Standard Error, by the legend:Standard error of the EC50 estimation as provided by the drc package.
# Chain of Q6ZSR9 (Q6ZSR9 whole entry, looked up): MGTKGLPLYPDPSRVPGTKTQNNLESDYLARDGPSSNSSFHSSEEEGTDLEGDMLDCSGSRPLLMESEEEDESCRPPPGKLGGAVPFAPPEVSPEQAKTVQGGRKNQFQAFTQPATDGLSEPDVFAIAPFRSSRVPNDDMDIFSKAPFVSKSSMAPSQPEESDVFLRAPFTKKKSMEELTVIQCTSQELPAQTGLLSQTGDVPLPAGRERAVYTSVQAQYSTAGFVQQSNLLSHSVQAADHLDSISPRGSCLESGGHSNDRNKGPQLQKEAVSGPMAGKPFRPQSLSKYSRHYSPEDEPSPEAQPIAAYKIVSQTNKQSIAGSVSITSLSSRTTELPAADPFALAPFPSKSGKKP
# RET = conditions: compound concentrations:3nM, 10nM, 30nM, 100nM, 300nM, 1000nM, 3000nM, 30000nM,R2:0.99332600963227702,slope:0.91132357301438205,EC50 Standard Error, by the legend:Standard error of the EC50 estimation as provided by the drc package.
# SIK2 = conditions: compound concentrations:3nM, 10nM, 30nM, 100nM, 300nM, 1000nM, 3000nM, 30000nM,R2:0.98900734002019797,slope:1.1146515084845601,EC50 Standard Error, by the legend:Standard error of the EC50 estimation as provided by the drc package.
# SLK = conditions: compound concentrations:3nM, 10nM, 30nM, 100nM, 300nM, 1000nM, 3000nM, 30000nM,R2:0.98664495046468503,slope:1.29889224696913,EC50 Standard Error, by the legend:Standard error of the EC50 estimation as provided by the drc package.
# STK10 = conditions: compound concentrations:3nM, 10nM, 30nM, 100nM, 300nM, 1000nM, 3000nM, 30000nM,R2:0.96114701391993196,slope:1.3567914051898999,EC50 Standard Error, by the legend:Standard error of the EC50 estimation as provided by the drc package.
# STK11 = conditions: compound concentrations:3nM, 10nM, 30nM, 100nM, 300nM, 1000nM, 3000nM, 30000nM,R2:0.98533886968205897,slope:6.0517648666997097,EC50 Standard Error, by the legend:Standard error of the EC50 estimation as provided by the drc package.
# STK26 = conditions: compound concentrations:3nM, 10nM, 30nM, 100nM, 300nM, 1000nM, 3000nM, 30000nM,R2:0.89438319987914305,slope:6.7801376871061398,EC50 Standard Error, by the legend:Standard error of the EC50 estimation as provided by the drc package.
# STK3 = conditions: compound concentrations:3nM, 10nM, 30nM, 100nM, 300nM, 1000nM, 3000nM, 30000nM,R2:0.98274097972393204,slope:1.3616846231778099,EC50 Standard Error, by the legend:Standard error of the EC50 estimation as provided by the drc package.
# STK4 = conditions: compound concentrations:3nM, 10nM, 30nM, 100nM, 300nM, 1000nM, 3000nM, 30000nM,R2:0.95767016983562303,slope:1.48085900140722,EC50 Standard Error, by the legend:Standard error of the EC50 estimation as provided by the drc package.
# TGFBR2 = conditions: compound concentrations:3nM, 10nM, 30nM, 100nM, 300nM, 1000nM, 3000nM, 30000nM,R2:0.91957544903751998,slope:0.85257672285703501,EC50 Standard Error, by the legend:Standard error of the EC50 estimation as provided by the drc package.
# ADCK1 = conditions: compound concentrations:3nM, 10nM, 30nM, 100nM, 300nM, 1000nM, 3000nM, 30000nM,R2:0.94101841538293196,slope:0.49878905871205997,EC50 Standard Error, by the legend:Standard error of the EC50 estimation as provided by the drc package.
# CSNK2A1;CSNK2A3 = conditions: compound concentrations:3nM, 10nM, 30nM, 100nM, 300nM, 1000nM, 3000nM, 30000nM,R2:0.95393018675228303,slope:1.4690097586887201,EC50 Standard Error, by the legend:Standard error of the EC50 estimation as provided by the drc package.
substance,measurement,setting,value
TAK659,EC50,NEK1,0.589 µM
same,Kd,NEK1; read-out: apparent Kd,0.529 µM
same,EC50,NUAK1,1.02 µM
same,Kd,NUAK1; read-out: apparent Kd,0.312 µM
same,EC50,PAK4,0.336 µM
same,Kd,PAK4; read-out: apparent Kd,0.276 µM
same,EC50,PDPK1;PDPK2P,0.639 µM
same,Kd,PDPK1;PDPK2P; read-out: apparent Kd,0.639 µM
same,EC50,PHKG2,0.201 µM
same,Kd,PHKG2; read-out: apparent Kd,0.201 µM
same,EC50,PLK4,0.148 µM
same,Kd,PLK4; read-out: apparent Kd,0.0772 µM
same,EC50,PRKD2,1.01 µM
same,Kd,PRKD2; read-out: apparent Kd,0.895 µM
same,EC50,PRKD3,1.41 µM
same,Kd,PRKD3; read-out: apparent Kd,1.18 µM
same,EC50,Q6ZSR9,0.566 µM
same,Kd,Q6ZSR9; read-out: apparent Kd,0.493 µM
same,EC50,RET,0.0227 µM
same,Kd,RET; read-out: apparent Kd,0.0121 µM
same,EC50,SIK2,0.26 µM
same,Kd,SIK2; read-out: apparent Kd,0.14 µM
same,EC50,SLK,0.516 µM
same,Kd,SLK; read-out: apparent Kd,0.516 µM
same,EC50,STK10,0.725 µM
same,Kd,STK10; read-out: apparent Kd,0.725 µM
same,EC50,STK11,1.15 µM
same,Kd,STK11; read-out: apparent Kd,1.15 µM
same,EC50,STK26,0.363 µM
same,Kd,STK26; read-out: apparent Kd,0.275 µM
same,EC50,STK3,0.742 µM
same,Kd,STK3; read-out: apparent Kd,0.683 µM
same,EC50,STK4,0.628 µM
same,Kd,STK4; read-out: apparent Kd,0.567 µM
same,EC50,TGFBR2,3.72 µM
same,Kd,TGFBR2; read-out: apparent Kd,2.96 µM
Entospletinib,EC50,ADCK1,16.4 µM
same,Kd,ADCK1; read-out: apparent Kd,10.5 µM
same,EC50,CSNK2A1;CSNK2A3,1.59 µM
same,Kd,CSNK2A1;CSNK2A3; read-out: apparent Kd,1.59 µM

# — PMC11062922 (Nature Chemical Biology, 2023)
